# Test results taken from the supplement of paper PMC6555819.
# Legend:
# Assay in all cases: PBM binding z-score (relative to random genomic background probes); higher = stronger binding; sequences stand for … in GC…GCGATTGACAGCGTAGAATGAAGG
# [1] = test system: RARb homodimer (NR concentration 270 nM)
# Outline: (§1)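 Ligand-free nuclear receptor dimers were applied to custom Agilent 4×180K protein-binding microarrays whose double-stranded probes carried direct-repeat seeds, single-nucleotide variants, half-site ablations and random human genomic background sequences in 34-nt variable regions. Incubation lasted 1 h. Binding z-scores were computed against the random background probes from regression-normalized fluorescence.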
# [2] = test system: RARg:RXRa (NR concentration 270 nM, RXRa partner concentration 90 nM)
# Outline: as §1
# [3] = test system: RARg homodimer (NR concentration 270 nM)
# Outline: as §1
# [4] = test system: RXRa DBDmut IVT, anti-RXR (DBD mutation: RXRa K156A/R161A, NR concentration 90 nM)
# Outline: as §1
# [5] = test system: RXRa homodimer (NR concentration 180 nM)
# Outline: as §1
# [6] = test system: THRa:RXRa (NR concentration 90 nM, RXRa partner concentration 90 nM)
# Outline: as §1
# [7] = test system: THRa homodimer (NR concentration 90 nM)
# Outline: as §1
# [8] = test system: VDR:RXRa (NR concentration 270 nM, RXRa partner concentration 90 nM)
# Outline: as §1
# [9] = test system: VDR homodimer (NR concentration 270 nM)
# Outline: as §1
Sequence,PBM binding z-score [1],PBM binding z-score [2],PBM binding z-score [3],PBM binding z-score [4],PBM binding z-score [5],PBM binding z-score [6],PBM binding z-score [7],PBM binding z-score [8],PBM binding z-score [9]
TCGAGTAAGTTACGGGGGCATTCAGGGATGAAGA,1.15,1.48,0.746,1.48,1.4,3.54,0.682,3.01,3.03
TCGAGTATGTTACGGGGGCATTCAGGGATGAAGA,1.62,2.19,1.29,2.11,1.67,3.98,1.12,3.48,3.01
CCGAGTAGGTTACGAGGGGGCATTTAGTGCGAAT,2.18,3.09,2.33,1.31,2.16,3.92,0.585,4.94,2.81
TCAAGTAGGTTACGGGGGCATTCAGGGATGAAGA,2.65,3.75,3.05,2.81,3.19,3.8,2.1,4.11,4.17
TCGAGTAGGTTACGGGGGCAGTCAGGGATGAAGA,2.06,2.82,2.3,1,2.21,2.81,1,2.8,1.25
AGTCAAAGTTCAGCACGAGGTAACGTAAAGCACG,3.59,5.19,5.78,3.52,3.51,3.78,1.13,3.25,2.3
CAAACTAGGTCAAAGGTCAAAGACGAGCCAACCA,5.19,9.13,7.66,2.8,10.6,4.79,1.57,6.69,3.33
CGATCTAGGTCAAAGGACAGTGAAAGGCGACGTA,2.74,3.63,4.58,1.7,2.76,2.62,0.472,1.15,0.297
AATACAGGGTCACTAGGCCCGAGTAGGTACGAAT,2.85,5.05,4.72,2.31,5.31,3.09,0.859,3.96,2.26
TCGAGTAGGTTACGGGGCCATTCAGGGATGAAGA,1.21,0.957,0.954,0.0548,1.06,2.47,0.44,1.26,0.657
CCAGACAGGTGAAAGGTAACTCACTCTGGTACGC,0.88,1.34,0.948,0.0725,2.37,1.03,-0.0395,0.767,-0.0544
ATCTCTAGGTAAAGGTCAGTGAAAGATCGATAGA,4.26,4.52,5.13,0.521,4.35,2.98,0.87,2.89,1.17
AGTCAAATTTCATCTAGGTAACGTAAGATATGCT,-0.24,-0.128,0.382,0.077,0.184,0.722,0.526,0.0583,0.0484
